Bioassay records deposited in PubChem BioAssay by Broad Institute.
Yp Topo-I inh – Y. pestis Topo-I inhibition via cleavage products; Y. pestis Topo-I cleavage product accumulation, plate reader; activity, % at 10 µM; actives 0.064% (n = 360,000); AID 504884; in the data active = activity above about 50%, passing the limit was not always enough
FadD28 binding – M. tuberculosis FadD28 bisubstrate binding inhibition | FadD28 bisubstrate probe binding, fluorescence polarization | inhibition, % at 12.5 µM | AID 588549 | actives 0.22% (n = 360,000); in the data active = inhibition above about 8.5%, passing the limit was not always enough
Mtb BioA inh – inhibitors of Mycobacterium tuberculosis BioA enzyme | purified M. tuberculosis BioA enzyme, plate reader | inhibition, % at 9.99 µM | actives 0.096% (n = 360,000); in the data active = inhibition above about 40%
Vc quorum ag – quorum light induction in luxS cqsA deficient V. cholerae; V. cholerae BH1578 lux reporter, luminescence, 6 h; activation, % at 18.7 µM; actives 0.16% (n = 350,000); AID 588436; in the data active = activation mostly above about 9.7%, no sharp cut-off
TcdB GH inh – inhibitors of Clostridioides difficile toxin B glycohydrolase; P18177; TcdB glycohydrolase enzymatic assay, plate reader; inhibition, % at 9.99 µM; actives 0.24% (n = 350,000); AID 652162; in the data active = inhibition above about 10%
Target sequence (P18177 whole entry, looked up): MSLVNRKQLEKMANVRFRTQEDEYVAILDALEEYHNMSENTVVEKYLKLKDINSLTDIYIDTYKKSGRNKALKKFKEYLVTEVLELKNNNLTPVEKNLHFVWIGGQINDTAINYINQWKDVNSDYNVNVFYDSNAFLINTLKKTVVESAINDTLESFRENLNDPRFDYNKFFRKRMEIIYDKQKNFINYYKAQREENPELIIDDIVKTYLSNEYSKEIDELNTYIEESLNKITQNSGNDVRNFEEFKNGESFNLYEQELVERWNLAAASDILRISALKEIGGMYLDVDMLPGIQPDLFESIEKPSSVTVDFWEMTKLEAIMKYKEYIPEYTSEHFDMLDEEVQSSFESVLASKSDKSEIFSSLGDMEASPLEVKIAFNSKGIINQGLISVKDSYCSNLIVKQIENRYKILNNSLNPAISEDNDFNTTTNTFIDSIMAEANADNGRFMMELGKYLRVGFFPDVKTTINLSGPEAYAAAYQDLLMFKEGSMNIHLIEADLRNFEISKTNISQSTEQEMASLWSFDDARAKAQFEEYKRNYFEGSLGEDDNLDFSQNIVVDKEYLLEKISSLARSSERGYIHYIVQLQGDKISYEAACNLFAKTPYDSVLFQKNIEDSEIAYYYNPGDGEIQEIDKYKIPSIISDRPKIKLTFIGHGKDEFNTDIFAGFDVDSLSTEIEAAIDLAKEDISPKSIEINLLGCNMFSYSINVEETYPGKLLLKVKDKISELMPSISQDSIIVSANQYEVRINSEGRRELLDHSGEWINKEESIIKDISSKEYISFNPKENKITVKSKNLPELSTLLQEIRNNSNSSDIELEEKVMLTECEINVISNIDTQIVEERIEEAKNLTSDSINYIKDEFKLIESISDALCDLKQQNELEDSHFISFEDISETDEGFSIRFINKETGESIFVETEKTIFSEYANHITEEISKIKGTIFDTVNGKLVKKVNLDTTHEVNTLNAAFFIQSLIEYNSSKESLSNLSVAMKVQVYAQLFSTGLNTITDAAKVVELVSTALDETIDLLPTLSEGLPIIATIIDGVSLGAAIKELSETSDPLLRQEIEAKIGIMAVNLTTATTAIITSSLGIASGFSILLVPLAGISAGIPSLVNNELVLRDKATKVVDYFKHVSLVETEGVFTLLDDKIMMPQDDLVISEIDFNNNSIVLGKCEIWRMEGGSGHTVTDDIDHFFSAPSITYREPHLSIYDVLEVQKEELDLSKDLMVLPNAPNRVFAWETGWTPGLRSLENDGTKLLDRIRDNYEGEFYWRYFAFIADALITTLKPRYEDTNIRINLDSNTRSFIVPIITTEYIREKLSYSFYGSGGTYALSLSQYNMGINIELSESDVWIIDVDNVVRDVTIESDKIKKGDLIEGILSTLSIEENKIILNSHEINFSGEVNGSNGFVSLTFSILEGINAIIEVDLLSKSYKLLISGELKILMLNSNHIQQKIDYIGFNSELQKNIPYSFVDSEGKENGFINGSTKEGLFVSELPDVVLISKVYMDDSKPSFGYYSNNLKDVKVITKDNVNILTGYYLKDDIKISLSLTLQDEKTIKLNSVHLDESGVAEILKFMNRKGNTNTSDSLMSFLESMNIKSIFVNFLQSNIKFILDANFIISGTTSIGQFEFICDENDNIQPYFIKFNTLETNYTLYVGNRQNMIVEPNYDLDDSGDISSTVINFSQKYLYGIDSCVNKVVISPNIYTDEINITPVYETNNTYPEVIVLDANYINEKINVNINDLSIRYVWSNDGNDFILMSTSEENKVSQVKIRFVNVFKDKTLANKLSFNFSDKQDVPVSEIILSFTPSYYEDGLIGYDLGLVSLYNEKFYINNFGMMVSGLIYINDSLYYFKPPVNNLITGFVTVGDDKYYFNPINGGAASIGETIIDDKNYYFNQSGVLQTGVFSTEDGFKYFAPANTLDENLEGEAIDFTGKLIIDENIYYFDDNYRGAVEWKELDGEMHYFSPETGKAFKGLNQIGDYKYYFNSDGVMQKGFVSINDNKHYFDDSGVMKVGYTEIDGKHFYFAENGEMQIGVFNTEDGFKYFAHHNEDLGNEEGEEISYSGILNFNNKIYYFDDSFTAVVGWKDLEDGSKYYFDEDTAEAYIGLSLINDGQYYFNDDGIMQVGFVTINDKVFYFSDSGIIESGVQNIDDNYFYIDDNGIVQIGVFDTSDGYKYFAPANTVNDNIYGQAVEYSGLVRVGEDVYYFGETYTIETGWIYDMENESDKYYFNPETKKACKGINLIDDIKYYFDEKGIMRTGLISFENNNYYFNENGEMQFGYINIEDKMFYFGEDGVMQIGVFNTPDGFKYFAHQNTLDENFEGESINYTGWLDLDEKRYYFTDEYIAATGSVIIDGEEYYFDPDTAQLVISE
Numbers without * were called inactive; i = inactive; nt = no result given; ! = repeats disagree. This is a sample that favours compounds with a hit; in the whole collection about 0.61% have one here.

SMILES	Yp Topo-I inh	FadD28 binding	Mtb BioA inh	Vc quorum ag	TcdB GH inh
O=C(Nc1nnc(-c2ccc(F)cc2)o1)c1ccc(S(=O)(=O)N2CCOCC2)cc1	6.2	0.7	-1.6	25.1*	nt
O=C(OC1CCOC1=O)c1cc(-c2cccs2)nc2ccccc12 (stereo not given)	0.4	-2.3	0.7	0.3	0.8
CCOc1ccccc1NC(=O)COc1ccc2c(c1)OCO2	25.7	-3.6	-1.5	-0.3	-2.2
COc1ccc(OC)c(NC(=O)CSc2ncnc3sc(C)cc23)c1	-6.4	13.7*	-0.2	-4.0	-1.6
Cc1ccc(S(=O)(=O)N2CCOCC2)cc1C(=O)NCCCN1CCCC1=O	-3.0	0.5	-4.0	0.5	10.6*
COc1ccc(-c2coc3c(CN4CCOCC4)c(O)ccc3c2=O)cc1	-13.1	-1.6	-0.4	12.7*	-0.3
CCCCCCCCCCCCCCCC[n+]1cccc2ccccc21	3.2	16.6*	nt	-0.3	4.0
Cn1c(SCc2ccccc2)nnc1-c1ccc2c(c1)OCO2	1.4	-1.6	5.6	-0.7	nt
COc1cccc(/C=C/C=O)c1	nt	nt	nt	nt	-1.3
CCOc1cccc(C=NNc2ccc(S(=O)(=O)Nc3ccccc3C(=O)O)cc2[N+](=O)[O-])c1O	16.6	17.3*	3.3	i	0.0
CSc1ccc(C=NNc2ccc(S(=O)(=O)Nc3ccccc3C(=O)O)cc2[N+](=O)[O-])cc1	0.8	4.9	0.7	-0.8	1.7
C=CC[C@@H](CC(=O)N(CCO)Cc1ccccc1)C(=O)NC[C@@H](OC(=O)[C@@H](CC=C)CC(=O)OC(C)(C)C)c1ccccc1	12.6	-2.6	0.1	0.3	10.6*
COc1cc2[nH]c3c(N4CCN(c5ccccn5)CC4)ncnc3c2cc1OC	2.7	9.1*	0.8	-0.2	nt
O=C(Cc1ccncc1)N1CC[C@@H]2[C@H](CO)Nc3ccc(Br)cc3[C@@H]21	nt	nt	16.0	nt	nt
COc1ccc(-c2cnc3c(c2)C(=O)N([C@@H](C)CO)C[C@H](C)[C@H](CN(C)C(=O)C2CCCCC2)O3)cc1	nt	nt	-1.3	nt	12.2*
COc1cccc(S(=O)(=O)Nc2ccc3c(c2)[C@H]2C[C@@H](CC(=O)N(C)C)O[C@@H](CO)[C@H]2O3)c1	nt	nt	0.0	nt	-2.5
COc1ccccc1C(=O)Nc1ccc2c(c1)OC[C@@H](C)N(C)C[C@H](C)[C@@H](OC)CN(C)C2=O	nt	nt	-1.9	nt	-0.4
COC(=O)c1cn(CC(=O)N2CCC3(CC2)C(=O)NCN3c2ccccc2)nn1	nt	nt	0.5	nt	0.7
COc1ccc(-c2ccc3c(c2)[C@@H]2[C@@H](CCN2C(=O)C2CC2)[C@H](CO)N3C)cc1	nt	nt	-2.2	nt	13.0*
CCc1ccc(NC(=O)CSc2nc(=O)n(CCCN3CCOCC3)c3c2CCCC3)cc1	22.8	1.1	2.7	i	0.2
C[C@@H]1CN([C@H](C)CO)C(=O)c2cc(NC(=O)Cn3cnnn3)ccc2O[C@@H]1CN(C)Cc1ccc2c(c1)OCO2	nt	nt	-0.5	nt	0.3
O=C(NCc1ccccc1)[C@@H]1CCCN1C(=O)[C@@H]1CCCN1C(=O)c1cccs1	nt	nt	nt	nt	11.5*
C[C@H](CO)N1C[C@H](C)[C@@H](CN(C)CC2CCCCC2)Oc2ccc(NC(=O)CCN3CCOCC3)cc2C1=O	22.6	-0.1	-2.0	i	10.4*!
COc1ccc(Br)cc1CNCCc1ccc2c(c1)OCO2	8.0	-2.5	nt	-0.1	0.9
Cc1nc2nc(SCC(=O)NCCN3CCOCC3)nn2c(C)c1Cc1ccccc1	6.7	-3.3	nt	i	nt
SMILES	Yp Topo-I inh	FadD28 binding	Mtb BioA inh	Vc quorum ag	TcdB GH inh
C=CCOc1ccc(C=NNc2ccc(S(=O)(=O)Nc3ccccc3C(=O)O)cc2[N+](=O)[O-])cc1OC	-7.9	31.6*	7.5	-0.4	0.7
C[C@@H](C(=O)NCc1ccccc1)N1C(=O)C2CC=CCC2C1=O (stereo not given in full)	0.7	-0.6	-1.1	25.0*	nt
O=c1c(CO)cc(CO)cc(CO)c1O	-3.1	0.1	nt	-0.5	0.1
COc1ccc(N2C(=O)C3C4C=CC(C5CC45)C3C2=O)c([N+](=O)[O-])c1 (stereo not given)	-4.7	-1.6	-0.3	16.7*	nt
O=C(NCc1ccccc1)C1Cc2c(-c3cccc(F)c3)ccnc2O1 (stereo not given)	8.3	-3.7	1.9	0.3	11.3*
c1ccc(CSc2nnc(-c3ccco3)n2Cc2ccco2)cc1	9.6	-4.9	9.4	-0.4	nt
C[C@H]1CN([C@@H](C)CO)C(=O)c2cc(NC(=O)c3ccncc3)ccc2O[C@@H]1CN(C)Cc1ccccc1	nt	nt	-2.0	nt	0.6
CO[C@@H]1CC[C@@H]2CCOc3ccc(C#N)cc3C(=O)N(C)C[C@@H](c3ccccc3)CC(=O)N(C)C[C@@H]1O2	nt	nt	-0.3	nt	nt
Cc1ccc(S(=O)(=O)Nc2ccc3c(c2)C(=O)N([C@H](C)CO)C[C@@H](C)[C@@H](CN(C)C(=O)Nc2ccc4c(c2)OCO4)OCCCC[C@H](C)O3)cc1	nt	nt	nt	nt	0.8
O=C(O)c1cccc2cccc(-c3c4ccc(=O)c(O)c-4oc4c(O)c(O)ccc34)c12	-40.2	43.7*	nt	i	2.1
CN1CCN(C(=O)C[C@H]2C[C@H]3c4cc(NC(=O)Nc5ccccc5)ccc4O[C@H]3[C@@H](CO)O2)CC1	nt	nt	-2.8	nt	nt
COc1ccc(NC(=O)Nc2ccc3c(c2)C(=O)N([C@H](C)CO)C[C@H](C)[C@@H](CN(C)S(=O)(=O)c2ccc(OC)cc2)O3)cc1	10.0	9.4*	15.2	i	-0.8
C[C@H](CO)N1C[C@H](C)[C@H](CN(C)Cc2ccc3c(c2)OCO3)Oc2ccc(NC(=O)Nc3ccc(C(F)(F)F)cc3)cc2C1=O	nt	nt	1.5	nt	-0.3
CC12CCC(=O)N1C(C(=O)OCc1c(Cl)cccc1Cl)CS2 (stereo not given)	23.3	-2.3	1.2	-15.6	12.1*
CC(=O)c1cccc(-c2ccnc3c2CC(C(=O)NCc2ccc(F)c(F)c2)O3)c1 (stereo not given)	13.6	-2.0	1.1	0.1	1.3
Cc1cccc(CN2CCCN(Cc3ccc(Cl)cc3)S2(=O)=O)c1	57.1*	-0.7	nt	2.2	0.1
Cc1ccc(S(=O)(=O)Nc2ccc3c(c2)CC(=O)N([C@@H](C)CO)C[C@H](C)[C@@H](CN(C)S(=O)(=O)c2ccc(Cl)cc2)O3)cc1	nt	nt	-0.3	nt	nt
COc1ccccc1-c1cnc2c(c1)C(=O)N([C@@H](C)CO)C[C@@H](C)[C@H](CN(C)Cc1ccc(C(=O)O)cc1)O2	nt	nt	2.1	nt	-0.2
CS(=O)(=O)c1cccc(-c2nnc(NC(=O)c3ccc(S(=O)(=O)N4CCCC4)cc3)o2)c1	0.4	-3.1	-1.1	i	0.5
O=c1cc2oc3cc(O)c(O)cc3c(-c3ccccc3O)c-2cc1O	-31.6	80.9*	nt	-2.2	nt
Cc1ccc(S(=O)(=O)Oc2ccccc2/C=N/NC(=O)c2nn(C)cc2[N+](=O)[O-])cc1	1.0	-15.4	0.3	-1.7	nt
Nc1ncnc2c1ncn2[C@@H]1O[C@H](COP(=O)(O)O)[C@@H](O)[C@H]1O	-11.0	2.7	-1.8	-2.8	1.6
Cc1noc(C)c1NC(=O)N(C)C[C@@H]1OCCCC[C@H](C)Oc2ccc(NS(=O)(=O)c3ccccc3)cc2C(=O)N([C@@H](C)CO)C[C@@H]1C	nt	nt	-0.6	nt	-0.5
COCCNC(=O)C[C@@H]1CC[C@H]2[C@H](COc3ccc(NC(=O)Nc4cccc(F)c4)cc3C(=O)N2C)O1	nt	nt	23.9	nt	nt
